41 compounds from PubChem BioAssay AID2330 (Broad Institute, 2010) can be followed below.

About 2,800 (7.6%) of roughly 37,000 compounds were called active. Inconclusive results (about 1%) are left out. Rule as the data show it: active = inhibition above about 80%; inconclusive = no clear call, values can overlap the other calls; inactive = below that. Shown is part of a subset that was picked to be rich in actives.

The assay is described as follows: NOMO-1 AML cell viability reduction, primary screen, STK33 inhibitor project, CellTiter-Glo luminescence (AID 2330). As to conditions: NOMO-1 AML viability, 72 h, stronger effect = higher value, concentration not given here.
What is called inhibition is the change of the read-out against control, counted positive when it falls. Turning to `C[C@@H]1CN([C@H](C)CO)C(=O)c2cccc(NS(=O)(=O)c3cn(C)cn3)c2O[C@H]1CN(C)Cc1ccc(C(=O)O)cc1`, the inhibition was -16.7% (inactive).

On to `COCc1nc2c([nH]1)C(c1ccccc1COc1ccc(Cl)cc1)C(C#N)=C(N)O2` (stereo unspecified), for which the inhibition was 111% (active).

For `CC(=O)c1cccc(NC(=O)C(C)N(c2ccc(C)cc2)S(C)(=O)=O)c1` (stereo unspecified), the inhibition is 14.6% (inactive).

As to `C[C@H](CO)N1C[C@H](C)[C@H](CN(C)Cc2ccc(C(=O)Nc3ccccc3N)cc2)Oc2ccc(NS(C)(=O)=O)cc2C1=O`, the inhibition is 50.3% (inactive).

On to `Cc1noc(C)c1S(=O)(=O)Nc1ccc2c(c1)C(=O)N([C@@H](C)CO)C[C@@H](C)[C@H](CN(C)Cc1ccc(-c3ccccc3)cc1)O2`, for which the inhibition was 20.3% (inactive).

Consider `Cc1ccc(Cn2c(NCc3nc4ccccc4n3C)nc3ccccc32)cc1`, for which the inhibition is 7.82% (inactive).

Consider `C[C@@H]1CN([C@H](C)CO)C(=O)c2cccc(NC(=O)C3CCOCC3)c2O[C@H]1CN(C)S(=O)(=O)c1ccc(Cl)cc1`, for which the inhibition was 7.24% (inactive).

As for `O=C(O)CCCC(=O)Nc1ccc(F)cc1`, the inhibition was 13.9% (inactive).

Take `COc1ccc(NC(=O)N(C)C[C@@H]2Oc3c(NS(C)(=O)=O)cccc3C(=O)N([C@H](C)CO)C[C@H]2C)cc1`: the inhibition is 12.7% (inactive).

`CCn1c(SCC(=O)Nc2cc(Cl)ccc2OC)nnc1-c1ccc(Br)cc1`: the inhibition was 25% (inactive).

Turning to `C[C@H](CO)N1C[C@H](C)[C@@H](CN(C)C(=O)Nc2ccccc2)Oc2c(NC(=O)CCCCCC(=O)Nc3ccccc3N)cccc2C1=O`, the inhibition was 21.7% (inactive).

On to `COc1ccccc1NC(=O)CSc1n[nH]c(C)n1`, for which the inhibition is 4.79% (inactive).

As to `Cc1cc(C(=O)Nc2cccc3c2O[C@@H](CN(C)C(=O)Nc2ccc4c(c2)OCO4)[C@H](C)CN([C@@H](C)CO)C3=O)n(C)n1`, the inhibition was 11.4% (inactive).

As to `COc1ccccc1NC(=O)CCC(=O)c1ccc(C)cc1`, the inhibition was 29.1% (inactive).

For the compound `CC(=O)Nc1ccc(NC(=O)COc2ccccc2C(=O)Nc2cccc(Cl)c2Cl)cc1`, the inhibition is -3.66% (inactive).

For `Cc1cc(C(=O)Nc2cccc3c2O[C@@H](CN(C)Cc2ccc(C(=O)Nc4ccccc4N)cc2)[C@H](C)CN([C@@H](C)CO)C3=O)n(C)n1`, the inhibition is 89.1% (active).

With `C/C=C(/C)C(=O)O[C@H]1CC(C)(C)C[C@H]2C3=CCC4[C@@]5(C)CC[C@H](O[C@@H]6O[C@H](C(=O)O)[C@@H](O[C@@H]7O[C@H](CO)[C@H](O)[C@H](O)[C@H]7O[C@@H]7O[C@H](CO)[C@@H](O)[C@H](O)[C@H]7O)[C@H](O)[C@H]6O[C@@H]6O[C@@H](C)[C@H](O)[C@@H](O)[C@H]6O)C(C)(C)C5CC[C@@]4(C)[C@]3(C)[C@@H](O)[C@@H](O)[C@@]12CO` (stereo partly specified), the inhibition is 119% (active).

In the case of `COC(=O)c1c(NC(=O)c2cc(-c3ccccn3)nc3c(C)cc(C)cc23)sc(C)c1C`, the inhibition was 19.6% (inactive).

As for `C[C@@H]1CN([C@@H](C)CO)C(=O)Cc2cc(NC(=O)Nc3ccc4c(c3)OCO4)ccc2O[C@@H]1CN(C)C(=O)Nc1ccc2c(c1)OCO2`, the inhibition is 9.09% (inactive).

On to `COc1ccc(S(=O)(=O)Nc2ccc3c(c2)C(=O)N([C@H](C)CO)C[C@H](C)[C@@H](CN(C)Cc2ccc(-c4ccccc4)cc2)O3)cc1`, for which the inhibition is 39.1% (inactive).

With `Cc1ccc(S(=O)(=O)N(C)C[C@@H]2Oc3c(NS(=O)(=O)c4ccc(F)cc4)cccc3C(=O)N([C@@H](C)CO)C[C@H]2C)cc1`, the inhibition was -7.97% (inactive).

With `Cc1noc(C)c1NC(=O)Nc1ccc2c(c1)C(=O)N([C@H](C)CO)C[C@H](C)[C@@H](CN(C)Cc1ccc3c(c1)OCO3)OCCCC[C@@H](C)O2`, the inhibition was 0.0539% (inactive).

Regarding `Cc1ccc(S(=O)(=O)NCC(=O)N2CCN(c3ccccn3)CC2)cc1`, the inhibition is -2.49% (inactive).

As for `CC(C)NC(=O)Nc1cccc2c1O[C@H](CN(C)CC1CCCCC1)[C@H](C)CN([C@H](C)CO)C2=O`, the inhibition was 7.14% (inactive).

Take `CC(C)(C)c1ccc(Cn2c(=N)n(CC(=O)O)c3ccccc32)cc1`: the inhibition was 31% (inactive).

Take `C[C@@H]1CN([C@@H](C)CO)C(=O)c2cccc(NC(=O)c3ccncc3)c2O[C@@H]1CN(C)CC1CC1`: the inhibition is 4.97% (inactive).

With `COc1cc(OC)cc(C2C(C#N)=C(N)OC(N)=C2C#N)c1`, the inhibition is 38.6% (inactive).

For the compound `CNC[C@H]1Oc2c(NC(=O)C3CC3)cccc2C(=O)N([C@@H](C)CO)C[C@@H]1C`, the inhibition was 15.2% (inactive).

`O=C(CSc1nnc2ccc3ccccc3n12)Nc1ccc2c(c1)OCCO2`: the inhibition was 12.1% (inactive).

Take `C[C@H]1CN([C@@H](C)CO)C(=O)c2cc(NC(=O)Cc3cn(C)c4ccccc34)ccc2O[C@@H]1CN(C)Cc1ccc(Cl)c(Cl)c1`: the inhibition is 87.6% (active).

Consider `C[C@H](CO)N1C[C@H](C)[C@H](CN(C)Cc2ccccc2)Oc2ccc(NC(=O)Cc3ccccc3)cc2C1=O`, for which the inhibition is 7.66% (inactive).

For `Cc1cc(=O)oc2cc(OC(C)C(=O)Nc3ccc(Cl)c(C(F)(F)F)c3)ccc12` (stereo unspecified), the inhibition is 4.93% (inactive).

For `Cc1noc(C)c1S(=O)(=O)Nc1ccc2c(c1)CC(=O)N([C@H](C)CO)C[C@H](C)[C@H](CN(C)S(=O)(=O)c1cn(C)cn1)O2`, the inhibition is -3.68% (inactive).

In the case of `Cc1ccc(S(=O)(=O)Nc2ccc3c(c2)C(=O)N([C@H](C)CO)C[C@H](C)[C@H](CN(C)Cc2ccc(C(=O)Nc4ccccc4N)cc2)OCCCC[C@@H](C)O3)cc1`, the inhibition was 127% (active).

Regarding `C[C@@H]1CN([C@H](C)CO)C(=O)Cc2cc(NC(=O)c3ccncc3)ccc2O[C@H]1CN(C)Cc1ccc(-c2ccccc2)cc1`, the inhibition is 111% (active).

Take `C[C@@H]1CN([C@H](C)CO)C(=O)Cc2cc(NC(=O)Cc3ccccc3)ccc2O[C@@H]1CN(C)Cc1ccccc1`: the inhibition is -13.8% (inactive).

Regarding `C[C@@H]1CN([C@@H](C)CO)C(=O)c2cccc(N(C)C)c2O[C@H]1CN(C)S(=O)(=O)c1cccs1`, the inhibition was 22.8% (inactive).

With `Cc1ccc([N+](=O)[O-])cc1NC(=O)CSC1=NCCS1`, the inhibition is 21.4% (inactive).

For `NC(=O)c1c(NC(=O)c2cnn3c(C(F)F)cc(-c4ccccc4)nc23)sc2c1CCCC2`, the inhibition was 112% (active).

Consider `COc1ccc(NC(=O)N(C)C[C@@H]2Oc3c(NC(=O)Nc4cccc5ccccc45)cccc3C(=O)N([C@@H](C)CO)C[C@H]2C)cc1`, for which the inhibition was 33.8% (inactive).

Regarding `COc1ccc(NC(=O)C(=O)NCC(=O)Nc2cccc(C(F)(F)F)c2)cc1`, the inhibition was 14% (inactive).
